Shn3 3UTR inh = inhibitors of Schnurri-3 3'UTR reporter in osteoblasts; inhibition, % at 12.5 µM; Clone20 osteoblast Shn3 3'UTR firefly luciferase, 24 h; actives 0.52% (n = 360,000); AID 588674;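 active = mean inhibition of at least 75% with every replicate also reaching 75%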;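 note: 0% = median of neutral control wells and 100% = pilot-screen positive control compound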
697 NFkB inh = lowers PMA/ionomycin-induced NF-kB signal in 697 B cells. 697 B-cell NF-kB luciferase reporter, 16 h. inhibition, % at 4 µM. actives 0.33% (n = 330,000); in the data active = inhibition above about 35%
Gli-Sufu block = antagonists of Gli-Sufu signaling; Sufu-KO-LIGHT fibroblasts, Gli luciferase reporter luminescence; inhibition, % at 5 µM; actives 0.74% (n = 340,000); AID 588413;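 active = inhibition above about 55%, limit read from the data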;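 note: 0% = DMSO-treated cells and 100% = wells with medium but no cells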
Mdm2 MdmX PPI = human Mdm2/MdmX binding inhibition; SaOS-2 split-luciferase Mdm2/MdmX complementation, luminescence; inhibition, % at 8 µM; actives 3% (n = 330,000); AID 485346;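 active = inhibition of at least 50% at 8 µM in the primary screen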
Jurkat NFkB inh = inhibitors of the PMA/ionomycin-induced NF-kB reporter in Jurkat cells; PMA/ionomycin-induced NF-kB luciferase reporter, luminescence; inhibition, % at 4 µM; actives 0.53% (n = 330,000); AID 435003; in the data active = inhibition above about 50%
Mdm2 MdmX conf = human Mdm2/MdmX binding inhibition, confirmed; shares compounds with Mdm2 MdmX PPI; luminescent assay; inhibition, % at 8 µM; actives 55% (n = 10,000); in the data active = inhibition above about 40%
Full FLuc ctr = full-length luciferase inhibition in Mdm2/MdmX counter-screen; shares compounds with Mdm2 MdmX PPI; SaOS-2 full-length luciferase counterscreen, luminescence; inhibition, % at 8 µM; actives 77% (n = 6,200); AID 504607;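 active = mean inhibition at 8 µM reaching about 37%, which flags the compound as non-specific, limit read from the data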;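 note: p53-null SaOS-2 cells with luciferase driven by a doxycycline-inducible promoter; compound on cells about two nights before reading with doxycycline added after day one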
An asterisk follows results filed as active; ? = inconclusive; / = no result shown. A selection: hits, their analogues and other compounds. The true share with any hit is near 3.8%.

SMILES	Shn3 3UTR inh	697 NFkB inh	Gli-Sufu block	Mdm2 MdmX PPI	Jurkat NFkB inh	Mdm2 MdmX conf	Full FLuc ctr
Cc1ccc(NC(=O)Nc2nnc(Cc3ccc(F)cc3)s2)cc1	-11	-6	-16	55*	-27	32	/
O=C(Nc1ccc(N2CCOCC2)cc1)c1cnsn1	49	29	30	70*	47	68*	32
O=c1cccc2n1Cc1cc3ccccc3nc1-2	-44	-87	-62	-59	-91	/	/
COc1ccc(-c2cnc(N)nc2-c2ccc(OC)cc2O)cc1	17	-5	-15	58*	3	18	/
COc1ccc(CC(N)c2csc(Nc3cc(NCc4ccco4)ncn3)n2)cc1 (stereo not given)	9	/	/	/	/	/	/
CCc1ccc(NC(=O)c2cc(C)on2)cc1	-48	-119	-55	-106	-145	/	/
COc1ccc(NC(=O)/C=C/c2cc(Br)ccc2OC)cc1	1	-29	-8	-13	-33	/	/
Fc1ccc(CNC(=S)Nc2cccc(C(F)(F)F)c2)cc1	-1	-4	-5	12	8	/	/
O=[N+]([O-])c1ccc(-c2nc(Nc3cccc(O)c3)c3ccccc3n2)cc1	26	2	4	82*	-1	7	/
O=C(Nc1ccc(NC(=S)NC(=O)C(c2ccccc2)c2ccccc2)cc1)c1ccccc1	42	-60	47	51*	17	49*	42*
CC(=O)c1ccc(N2CCN(S(=O)(=O)c3ccc4ccccc4c3)CC2)cc1	15	-8	9	9	-10	/	/
CCn1cc(CN2CCC(n3nccc3NC(=O)C3CCCC3)CC2)cn1	-21	-16	4	1	-7	/	/
O=C(OCC(=O)N1CCN(C(=O)c2ccco2)CC1)c1cc(-c2ccco2)nc2ccccc12	5	17	4	-5	18	/	/
COc1cccc(/C=N/Nc2nc3ccccc3n3cnnc23)c1O	73	-16	10	34	18	/	/
COc1ccc(OCC(=O)Nc2nc3c(s2)CCCC3)cc1	2	-7	-15	11	1	/	/
CCOC(=O)C1(CCc2ccccc2)CCN(Cc2c(O)cccc2OC)CC1	46	-11	47	55*	11	26	/
COc1cc(C(=O)O/N=C2\C=CC(=O)C=C2C)cc(OC)c1OC	-3	4	3	29	7	/	/
CCCNC(=S)NCc1ccc(Cl)cc1	-35	-42	2	9	25	/	/
O=C(CN1CCCC1)Nc1ccc(Oc2ccc(NC(=O)CN3CCCC3)cc2)cc1	6	6	10	56*	-24	53*	58*
O=C(Cc1sc(-c2ccccc2Cl)nc1-c1ccccc1)Nc1ccccc1	9	8	20	72*	2	25	/
COc1cccc(-c2nn(C)c3sc(C(=O)NCc4ccc(C)o4)cc23)c1	-1	-5	11	70*	-20	15	/
Cc1cccn2c(=O)c3cc(C(=O)NCCc4ccccc4)c(=N)n(CCCn4ccnc4)c3nc12	12	-11	-4	51*	11	18	/
O=Nc1nc2ncccn2c1-c1ccccc1	-29	/	-1	/	/	/	/
O=C(O)COc1ccccc1/C=N/NC(=O)CSc1nc2ccccc2s1	-16	3	4	-17	3	/	/
Cc1sc2ncnc(Sc3nnnn3-c3ccccc3)c2c1C	1	-32	13	88*	2	48*	7
SMILES	Shn3 3UTR inh	697 NFkB inh	Gli-Sufu block	Mdm2 MdmX PPI	Jurkat NFkB inh	Mdm2 MdmX conf	Full FLuc ctr
COC(=O)C1=C(C(=O)OC)[C@@H]2N(Cc3ccccc3)c3ccccc3[C@@]23C[C@@H](C(=O)OC)N(C(=O)COCc2ccccc2)C3=N1	-18	23	1	63*	17	21	/
Cc1ccn2c(Nc3ccccc3)c(-c3ccccn3)nc2c1	85	1	24	81*	-1	83*	21
CCC(C)(C)c1ccc(Oc2cccc(C(=O)O)c2)cc1	-47	-42	-43	-13	-12	/	/
Fc1ccc(Cn2c(-c3cscn3)nc3ccccc32)c(Cl)c1	4	0	-10	36	-1	/	/
COc1cccc(/C=N/NC(=O)c2cccc(N3CCCC3=O)c2)c1	-82	-56	-114	17	-31	/	/
Cc1ccc(N(CC(=O)NCc2ccc(F)cc2)S(=O)(=O)c2c(C)nn(C)c2C)cc1	-3	8	25	64*	1	63*	63*
CC1=NN(c2ccc(C)cc2)C(=O)/C1=C/c1ccc(-c2cc([N+](=O)[O-])ccc2O)o1	-5	-20	-7	67*	-11	31	/
COc1ccc2cc(C(=O)/C=C/c3cc(OC)c(O)c(OC)c3)ccc2c1	-29	-22	4	0	-2	/	/
CCCCC(CC)CN=C(N)NC(N)=NCCCCCCN=C(N)NC(N)=NCC(CC)CCCC (stereo not given)	97*	6	67*	99*	39	86*	15
COn1c(-c2ccccc2)nc2ccc(Cl)cc21	-39	-67	-53	-72	-66	/	/
O=C(Cc1sc(-c2ccccc2)nc1-c1ccccc1)Nc1ccc(Cl)cc1	0	4	7	59*	0	6	/
COc1ccc(CC(=O)Nc2ccc(-c3nc4cc(C)ccc4o3)c(O)c2)cc1OC	-11	-6	1	92*	-20	47*	115*
COc1ccc(CCN2C(=O)c3[nH]nc(-c4ccccc4O)c3C2c2cccc(Cl)c2)cc1 (stereo not given)	30	-10	-7	76*	-5	57*	74*
COc1ccccc1CNCC(O)(c1ccc(Cl)cc1)c1ccc(Cl)cc1	41	4	-20	54*	7	16	/
COC1(OC)C(/C=C/c2ccc(C)cc2)C(C#N)(C#N)C1(OC)OC (stereo not given)	?	-4	5	85*	19	43*	35
CCC(=O)NC(/C=C/c1ccccc1)c1cc([N+](=O)[O-])c2cccnc2c1O (stereo not given)	/	-56	/	64*	1	19	/
COc1ccc(S(=O)(=O)Nc2ccccc2N2CCOCC2)cc1OC	-1	12	-3	-4	0	/	/
O=C(N/N=C/c1ccccc1O)C1CC(=O)N(c2ccc(F)cc2)C1 (stereo not given)	75	10	18	52*	8	38	44*
C=CCNc1ncnc2c1ncn2[C@H]1CN(Cc2ccc(F)cc2)C[C@@H](CO)O1	-8	/	/	/	/	/	/
CC(C)c1nnc(NC(=O)CCS(=O)(=O)c2nc(-c3cccs3)cc(C(F)(F)F)n2)s1	99*	-9	46	95*	-3	44*	63*
Cc1cc(=O)[nH]c2c(C)cc(S(=O)(=O)N3CCOCC3)cc12	7	15	4	11	3	/	/
C#CCOCCOCCOCCNc1nc(N2CCN(C(=O)CCCCCCCCCCNC(=O)[C@H](CCCCN)n3cc(CCO)nn3)CC2)nc(N2CCN(C(=O)CCCCCCCCCCNC(=O)[C@@H]([C@H](C)O)n3cc(C)nn3)CC2)n1	10	0	12	0	1	/	/

High-throughput results (PubChem BioAssay)
